From PubChem BioAssay (EPA / NIEHS)
Where “and” joins values, the source holds several entries; their conditions need not be identical. Identical values can stand only once. Results filed as inconclusive are left out. Some compounds were tested as several samples or in several runs, with calls that do not always agree. Calls of active or inactive are those of the source. The calls were made as follows, unless noted: active = hit-call score of the fitted dose curve at least 0.9, where 1 is the maximum; inconclusive = response in the unintended direction; inactive = score below 0.9.

Legend:
[1] = ATG_TGFb_CIS: Attagene CIS-FACTORIAL HepG2 Assay for human Transforming Growth Factor (TGF) (AID 2282967; active = hit-call score of the fitted dose curve at least 0.9, where 1 is the maximum; inactive = score below 0.9); settings: HepG2 Attagene CIS TGFb reporter, mRNA transcription; actives raise or lower the signal
Outline: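 Bidirectional fitting relative to DMSO gave the endpoint. Underlying data: reporter mRNA from HepG2 cells carrying transiently transfected cis-regulated reporter constructs, harvested 24 h after dosing and analyzed by RT-PCR and capillary electrophoresis.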

[2] = ATG_VDRE_CIS: Attagene CIS-FACTORIAL HepG2 Assay for human Vitamin D Receptor Element (VDRE) (AID 2282968; active = hit-call score of the fitted dose curve at least 0.9, where 1 is the maximum; inactive = score below 0.9); settings: HepG2 VDRE cis-reporter transcription, actives raise or lower the signal
Outline: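 Cell-based multiplexed reporter format in human liver HepG2 cells, 24 h post-dose. Fluorescence from capillary electrophoresis of reporter cDNA gives the signal, with DMSO as negative control and baseline.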

[3] = target: Nuclear receptor subfamily 1 group I member 3 (Homo sapiens) (UniProt Q14994); assay: ATG_CAR_TRANS: Attagene TRANS-FACTORIAL HepG2 Assay for human Constitutive Androstane Receptor (CAR) (AID 2282969); settings: HepG2 Attagene TRANS-FACTORIAL CAR reporter;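 also: activators raise reporter mRNA above DMSO so AC50 marks induction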
Sequence of Nuclear receptor subfamily 1 group I member 3 (Homo sapiens) (Q14994 whole entry, looked up, the tested form may be a part): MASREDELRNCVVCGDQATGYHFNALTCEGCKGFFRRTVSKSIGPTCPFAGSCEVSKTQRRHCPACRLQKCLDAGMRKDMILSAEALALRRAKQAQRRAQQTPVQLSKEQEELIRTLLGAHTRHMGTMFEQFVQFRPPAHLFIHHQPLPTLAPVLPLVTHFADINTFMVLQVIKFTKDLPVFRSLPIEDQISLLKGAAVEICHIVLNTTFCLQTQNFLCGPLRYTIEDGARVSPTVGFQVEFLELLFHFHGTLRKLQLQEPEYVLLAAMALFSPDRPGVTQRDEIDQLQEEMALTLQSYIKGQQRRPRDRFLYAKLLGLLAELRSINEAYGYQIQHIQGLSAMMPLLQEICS
Outline: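 HepG2 cells transiently transfected with GAL4-UAS reporter units; TRANS format reads activity of exogenous chimeric NR-Gal4 protein. After 24 h dosing, reporter mRNA quantified by RT-PCR, 6-FAM labelling and capillary electrophoresis; gain of signal fitted against DMSO.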

[4] = target: Estrogen receptor (Homo sapiens) (UniProt P03372); assay: ATG_ERa_TRANS: Attagene TRANS-FACTORIAL HepG2 Assay for human Estrogen Receptor alpha (ERa) (AID 2282970); settings: HepG2 Attagene TRANS ERa GAL4 reporter, mRNA
Sequence of Estrogen receptor (Homo sapiens) (P03372 whole entry, looked up, the tested form may be a part): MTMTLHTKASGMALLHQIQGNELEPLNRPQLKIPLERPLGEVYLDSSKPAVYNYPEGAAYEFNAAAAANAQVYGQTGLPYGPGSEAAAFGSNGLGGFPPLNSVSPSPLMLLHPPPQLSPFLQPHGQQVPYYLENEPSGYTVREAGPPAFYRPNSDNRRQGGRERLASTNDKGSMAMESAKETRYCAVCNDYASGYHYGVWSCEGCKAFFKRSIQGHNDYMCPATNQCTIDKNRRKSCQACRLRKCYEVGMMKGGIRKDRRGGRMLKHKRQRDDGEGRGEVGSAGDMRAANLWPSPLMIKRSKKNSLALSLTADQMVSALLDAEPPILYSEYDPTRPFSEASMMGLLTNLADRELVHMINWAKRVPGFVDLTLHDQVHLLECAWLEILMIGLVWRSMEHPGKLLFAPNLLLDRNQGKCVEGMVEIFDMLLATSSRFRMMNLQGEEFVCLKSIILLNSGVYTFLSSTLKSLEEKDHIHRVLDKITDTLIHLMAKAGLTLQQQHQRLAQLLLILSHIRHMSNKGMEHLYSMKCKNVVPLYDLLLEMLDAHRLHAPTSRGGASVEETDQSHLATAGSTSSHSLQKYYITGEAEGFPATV
Outline: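 Human liver HepG2, transient transfection of multiple GAL4-UAS reporter units; TRANS format (exogenous NR-Gal4 chimera). 24 h dosing. Readout: reporter mRNA, RT-PCR, 6-FAM primer extension, HpaI digest, capillary electrophoresis. Positive direction vs DMSO.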

[5] = target: X-box-binding protein 1 (Homo sapiens) (UniProt P17861); assay: ATG_Xbp1_CIS: Attagene CIS-FACTORIAL HepG2 Assay for human X-box Binding Protein 1 (XBP1) (AID 2282972; active = hit-call score of the fitted dose curve at least 0.9, where 1 is the maximum; inactive = score below 0.9); settings: HepG2 XBP1 cis-element reporter, Attagene multiplex; actives raise or lower the signal
Sequence of X-box-binding protein 1 (Homo sapiens) (P17861 whole entry, looked up): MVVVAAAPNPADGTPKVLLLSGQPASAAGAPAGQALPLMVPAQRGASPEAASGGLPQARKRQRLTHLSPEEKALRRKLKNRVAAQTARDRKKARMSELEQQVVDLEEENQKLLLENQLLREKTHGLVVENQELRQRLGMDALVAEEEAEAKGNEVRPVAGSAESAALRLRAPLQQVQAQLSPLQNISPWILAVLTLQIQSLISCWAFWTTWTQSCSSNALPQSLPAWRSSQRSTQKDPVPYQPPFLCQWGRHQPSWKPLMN
Outline: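 After a 24-hour chemical exposure of HepG2 cells carrying cis-regulated reporters, reporter mRNA levels are assessed. Quantification uses RT-PCR, 6-FAM labelling and capillary electrophoresis. Gain- or loss-of-signal is fitted against DMSO.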

[6] = ATG_GAL4_TRANS: Attagene TRANS-FACTORIAL HepG2 Assay for GAL4 (Internal Marker) (AID 2282976); settings: HepG2 Attagene TRANS GAL4 internal marker reporter
Outline: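 First, HepG2 cells were transfected with reporter units under GAL4-UAS control. Next, they were treated with chemical for 24 h. Finally, RNA was reverse-transcribed, PCR-amplified, FAM-labelled and resolved by capillary electrophoresis, with induction scored against DMSO.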

[7] = target: Glucocorticoid receptor (Homo sapiens) (UniProt P04150); assay: ATG_GR_TRANS: Attagene TRANS-FACTORIAL HepG2 Assay for human Glucocorticoid Receptor (GR) (AID 2282978); settings: HepG2 Attagene TRANS GR reporter, mRNA transcription;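 also: activators score as hits since higher reporter transcript over DMSO is fitted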
Sequence of Glucocorticoid receptor (Homo sapiens) (P04150 whole entry, looked up, the tested form may be a part): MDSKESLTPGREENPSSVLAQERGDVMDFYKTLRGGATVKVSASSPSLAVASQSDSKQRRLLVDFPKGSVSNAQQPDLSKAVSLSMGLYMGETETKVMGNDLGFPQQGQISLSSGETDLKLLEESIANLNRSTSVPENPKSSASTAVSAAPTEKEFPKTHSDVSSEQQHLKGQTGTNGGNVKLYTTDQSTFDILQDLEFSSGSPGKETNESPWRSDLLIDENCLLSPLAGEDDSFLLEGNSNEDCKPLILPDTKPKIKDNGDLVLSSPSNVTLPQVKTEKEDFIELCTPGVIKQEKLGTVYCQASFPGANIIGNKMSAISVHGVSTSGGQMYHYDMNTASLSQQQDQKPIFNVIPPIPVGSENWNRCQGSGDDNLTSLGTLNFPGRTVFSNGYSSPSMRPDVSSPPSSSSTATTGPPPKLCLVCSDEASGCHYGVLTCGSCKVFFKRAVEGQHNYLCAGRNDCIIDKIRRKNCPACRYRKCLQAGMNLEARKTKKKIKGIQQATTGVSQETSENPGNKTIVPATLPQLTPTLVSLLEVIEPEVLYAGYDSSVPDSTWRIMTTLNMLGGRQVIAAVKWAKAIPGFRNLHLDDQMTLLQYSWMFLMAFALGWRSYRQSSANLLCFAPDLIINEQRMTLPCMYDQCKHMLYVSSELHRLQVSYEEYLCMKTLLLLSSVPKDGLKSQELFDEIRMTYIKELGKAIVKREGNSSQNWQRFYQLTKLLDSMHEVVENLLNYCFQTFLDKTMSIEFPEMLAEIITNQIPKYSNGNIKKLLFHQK
Outline: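 Transient MRTU transfection of HepG2 (GAL4-UAS reporters, exogenous NR-GAL4 chimeras), 24 h dosing. Readout: reporter transcript via RT-PCR + capillary electrophoresis fluorescence. Positive direction vs DMSO baseline.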

[8] = target: Oxysterols receptor LXR-beta (Homo sapiens) (UniProt P55055); assay: ATG_LXRb_TRANS: Attagene TRANS-FACTORIAL HepG2 Assay for human Liver X Receptor beta (LXRb) (AID 2282981); settings: HepG2 Attagene TRANS GAL4-LXRb reporter, mRNA
Sequence of Oxysterols receptor LXR-beta (Homo sapiens) (P55055 whole entry, looked up, the tested form may be a part): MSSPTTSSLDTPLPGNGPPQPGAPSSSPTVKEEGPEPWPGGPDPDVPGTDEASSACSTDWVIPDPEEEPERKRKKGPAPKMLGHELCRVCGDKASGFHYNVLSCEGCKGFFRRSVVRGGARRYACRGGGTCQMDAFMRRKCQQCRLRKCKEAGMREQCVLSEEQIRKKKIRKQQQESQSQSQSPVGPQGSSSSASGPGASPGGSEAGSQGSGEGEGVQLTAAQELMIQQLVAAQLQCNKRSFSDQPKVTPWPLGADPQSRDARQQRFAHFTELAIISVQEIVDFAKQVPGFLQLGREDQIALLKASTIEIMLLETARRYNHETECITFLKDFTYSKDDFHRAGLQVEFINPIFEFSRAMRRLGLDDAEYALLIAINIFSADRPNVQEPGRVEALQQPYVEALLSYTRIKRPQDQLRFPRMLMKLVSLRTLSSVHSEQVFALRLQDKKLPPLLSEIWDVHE
Outline: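 Gain-of-signal mRNA reporter endpoint, DMSO as negative control. Transiently transfected HepG2 cells carrying the NR-Gal4 chimera and GAL4-UAS reporter units were treated 24 h; transcripts quantified by RT-PCR and capillary electrophoresis fluorescence.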

[9] = ATG_M_06_TRANS: Attagene TRANS-FACTORIAL HepG2 Assay for M06 Transcription Factor (Internal Marker) (AID 2282983); settings: HepG2 Attagene TRANS M06 internal marker reporter
Outline: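 Transfect HepG2 with MRTUs → dose compounds 24 h → isolate RNA, oligo(dT) RT → PCR with reporter primers → 6-FAM primer extension → HpaI digest → CE fragment analysis. Positive direction vs DMSO.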

[10] = target: Transcriptional activator Myb (Homo sapiens) (UniProt P10242); assay: ATG_Myb_CIS: Attagene CIS-FACTORIAL HepG2 Assay for human Myeloblastosis (Myb) Proto-Oncogene Transcription Factor (AID 2282986; active = hit-call score of the fitted dose curve at least 0.9, where 1 is the maximum; inactive = score below 0.9); settings: HepG2 Attagene CIS-FACTORIAL Myb reporter transcription; actives raise or lower the signal
Sequence of Transcriptional activator Myb (Homo sapiens) (P10242 whole entry, looked up): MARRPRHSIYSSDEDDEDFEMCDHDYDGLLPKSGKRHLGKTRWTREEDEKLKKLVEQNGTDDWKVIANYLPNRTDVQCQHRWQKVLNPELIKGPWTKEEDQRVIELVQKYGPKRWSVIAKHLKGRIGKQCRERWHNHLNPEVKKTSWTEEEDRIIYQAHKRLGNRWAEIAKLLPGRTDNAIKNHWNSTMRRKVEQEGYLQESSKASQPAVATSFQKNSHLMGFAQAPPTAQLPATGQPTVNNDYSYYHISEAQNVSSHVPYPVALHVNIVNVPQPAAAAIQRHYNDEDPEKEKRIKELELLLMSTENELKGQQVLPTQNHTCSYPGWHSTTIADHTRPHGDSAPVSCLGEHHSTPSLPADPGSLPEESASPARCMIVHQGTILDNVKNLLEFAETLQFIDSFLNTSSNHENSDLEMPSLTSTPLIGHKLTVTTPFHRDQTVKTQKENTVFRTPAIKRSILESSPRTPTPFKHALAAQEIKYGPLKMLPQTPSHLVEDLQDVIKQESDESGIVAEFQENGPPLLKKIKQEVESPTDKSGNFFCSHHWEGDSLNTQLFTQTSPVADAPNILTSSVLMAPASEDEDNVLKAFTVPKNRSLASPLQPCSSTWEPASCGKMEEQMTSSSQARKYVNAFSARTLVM
Outline: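 HepG2, transient MRTU transfection (cis-element promoters, endogenous TF activity), 24 h compound exposure. Readout: reporter mRNA via RT-PCR, 6-FAM labeling, HpaI digest, capillary electrophoresis. Gain/loss fit vs DMSO.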

[11] = target: Nuclear respiratory factor 1 (Homo sapiens) (UniProt Q16656); assay: ATG_NRF1_CIS: Attagene CIS-FACTORIAL HepG2 Assay for human Nuclear Respiratory Factor 1 (NRF1) Orphan Gene (AID 2282987; active = hit-call score of the fitted dose curve at least 0.9, where 1 is the maximum; inactive = score below 0.9); settings: HepG2 NRF1 cis-element reporter, Attagene multiplex; actives raise or lower the signal
Outline: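 Endogenous NRF1-driven reporter transcription measured in transiently transfected human HepG2 liver cells. Readout: reporter mRNA by RT-PCR and capillary electrophoresis with fluorescence detection, 24 h post-dosing. Gain or loss of signal fitted relative to DMSO baseline.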

[12] = ATG_M_19_TRANS: Attagene TRANS-FACTORIAL HepG2 Assay for M19 Transcription Factor (Internal Marker) (AID 2282974); settings: HepG2 Attagene TRANS-FACTORIAL M19 internal marker reporter
Outline: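 24 h chemical exposure of transiently transfected HepG2 (MRTU library). RNA → oligo(dT) RT → PCR → 6-FAM labelling → HpaI cut → CE fluorescence. Positive-direction fit vs DMSO baseline; background internal-marker readout.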

[13] = target: Bile acid receptor (Homo sapiens) (UniProt Q96RI1); assay: ATG_FXR_TRANS: Attagene TRANS-FACTORIAL HepG2 Assay for Farnesoid X Receptor (FXR) (AID 2282979); settings: HepG2 Attagene TRANS FXR-GAL4 reporter transcription;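 also: hits raise reporter mRNA above DMSO so AC50 marks FXR activation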
Sequence of Bile acid receptor (Homo sapiens) (Q96RI1 whole entry, looked up, the tested form may be a part): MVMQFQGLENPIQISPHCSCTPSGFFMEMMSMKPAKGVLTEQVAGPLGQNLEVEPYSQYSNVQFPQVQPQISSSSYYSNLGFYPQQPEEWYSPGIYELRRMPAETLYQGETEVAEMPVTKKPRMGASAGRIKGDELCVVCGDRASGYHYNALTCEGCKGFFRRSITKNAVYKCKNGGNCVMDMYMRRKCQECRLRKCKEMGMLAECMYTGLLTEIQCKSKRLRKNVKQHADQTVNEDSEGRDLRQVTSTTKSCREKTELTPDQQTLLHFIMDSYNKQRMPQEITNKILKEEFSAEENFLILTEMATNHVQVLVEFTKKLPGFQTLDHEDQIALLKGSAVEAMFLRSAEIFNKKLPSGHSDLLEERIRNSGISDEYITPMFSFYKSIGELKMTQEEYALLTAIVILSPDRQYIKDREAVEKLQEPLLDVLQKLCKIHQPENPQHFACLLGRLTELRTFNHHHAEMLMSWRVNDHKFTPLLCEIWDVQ
Outline: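 Transient transfection of HepG2 with multiplexed GAL4-UAS reporter units; exogenous FXR-GAL4 chimera. Dose 24 h → TriZol RNA → oligo(dT) RT → PCR, 6-FAM primer extension, HpaI cut → CE. Gain vs DMSO.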

[14] = target: Oxysterols receptor LXR-alpha (Homo sapiens) (UniProt Q13133); assay: ATG_LXRa_TRANS: Attagene TRANS-FACTORIAL HepG2 Assay for human Liver X Receptor alpha (LXRa) (AID 2282980); settings: HepG2 Attagene TRANS reporter, LXRa transactivation
Sequence of Oxysterols receptor LXR-alpha (Homo sapiens) (Q13133 whole entry, looked up, the tested form may be a part): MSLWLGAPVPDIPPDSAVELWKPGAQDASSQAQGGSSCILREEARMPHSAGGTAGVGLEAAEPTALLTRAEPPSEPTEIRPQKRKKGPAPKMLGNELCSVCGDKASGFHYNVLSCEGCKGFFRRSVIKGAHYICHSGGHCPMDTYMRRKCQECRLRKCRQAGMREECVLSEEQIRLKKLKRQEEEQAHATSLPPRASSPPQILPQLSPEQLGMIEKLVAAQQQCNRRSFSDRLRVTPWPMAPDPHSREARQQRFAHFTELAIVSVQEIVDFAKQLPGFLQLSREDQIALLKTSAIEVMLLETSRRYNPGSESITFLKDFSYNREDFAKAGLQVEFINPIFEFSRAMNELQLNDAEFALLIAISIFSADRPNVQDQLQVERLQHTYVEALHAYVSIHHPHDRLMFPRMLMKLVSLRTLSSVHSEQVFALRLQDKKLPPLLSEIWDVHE
Outline: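 Transfect HepG2 with GAL4-UAS multiplex reporter constructs (TRANS format, chimeric receptor-GAL4); treat 24 h; extract RNA, reverse-transcribe, PCR-amplify, FAM-label, HpaI-digest; resolve fragments by capillary electrophoresis. Upward response vs DMSO.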

[15] = target: Hepatocyte nuclear factor 4-alpha (Homo sapiens) (UniProt P41235); assay: ATG_HNF4a_TRANS: Attagene TRANS-FACTORIAL HepG2 Assay for human Hepatocyte Nuclear Factor 4 alpha (HNF4a) (AID 2282982); settings: HepG2 HNF4a transactivation reporter, mRNA readout
Outline: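 Gain-of-signal mRNA induction, relative to DMSO vehicle, was read after 24 h compound treatment of HepG2 cells bearing transfected GAL4-UAS reporters. Detection used RT-PCR, 6-FAM primer extension and capillary electrophoresis.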

[16] = ATG_M_32_TRANS: Attagene TRANS-FACTORIAL HepG2 Assay for M32 Transcription Factor (Internal Marker) (AID 2282984); settings: HepG2 Attagene TRANS M32 internal marker reporter;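 also: transcript level of a background control reporter unit measured by RT-PCR and capillary electrophoresis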
Outline: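 Capillary electrophoresis of 6-FAM-labelled reporter fragments gives the signal; data fitted for gain over DMSO negative control. Source: HepG2 cells bearing transient multiple reporter transcription units, 24 h exposure.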

[17] = target: Nuclear receptor subfamily 4 group A member 2 (Homo sapiens) (UniProt P43354); assay: ATG_NURR1_TRANS: Attagene TRANS-FACTORIAL HepG2 Assay for human Nuclear Receptor Related Protein 1 (NURR1) (AID 2282985); settings: HepG2 Attagene TRANS reporter, mRNA readout
Sequence of Nuclear receptor subfamily 4 group A member 2 (Homo sapiens) (P43354 whole entry, looked up): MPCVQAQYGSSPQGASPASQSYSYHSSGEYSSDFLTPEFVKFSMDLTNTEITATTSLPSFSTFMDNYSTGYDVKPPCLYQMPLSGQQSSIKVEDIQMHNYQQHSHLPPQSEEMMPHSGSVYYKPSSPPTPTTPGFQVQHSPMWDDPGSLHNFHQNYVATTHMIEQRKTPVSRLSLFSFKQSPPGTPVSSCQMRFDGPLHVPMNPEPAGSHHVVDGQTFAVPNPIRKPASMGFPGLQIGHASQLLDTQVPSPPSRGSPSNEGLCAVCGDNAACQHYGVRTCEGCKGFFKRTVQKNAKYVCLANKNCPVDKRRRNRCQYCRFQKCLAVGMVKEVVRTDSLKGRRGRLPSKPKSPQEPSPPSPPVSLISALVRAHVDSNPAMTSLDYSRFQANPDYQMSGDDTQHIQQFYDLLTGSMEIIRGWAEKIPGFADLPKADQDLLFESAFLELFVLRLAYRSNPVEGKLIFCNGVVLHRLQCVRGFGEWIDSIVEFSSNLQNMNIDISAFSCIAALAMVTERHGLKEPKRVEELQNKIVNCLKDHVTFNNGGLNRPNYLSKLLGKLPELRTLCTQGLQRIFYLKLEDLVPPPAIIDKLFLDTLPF
Outline: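 HepG2 / transient MRTU transfection / 24 h compound exposure / RT-PCR + CE fluorescence of reporter mRNA / gain-of-signal vs DMSO.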

[18] = target: Steroid hormone receptor ERR1 (Homo sapiens) (UniProt P11474); assay: ATG_ERRa_TRANS: Attagene TRANS-FACTORIAL HepG2 Assay for human Estrogen-Related Receptor alpha (ERRa) (AID 2282971); settings: HepG2 Attagene TRANS reporter, ERRa transactivation
Outline: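 Reporter transcript induction was quantified by RT-PCR and capillary electrophoresis of FAM-labelled, HpaI-cut products after 24 h treatment of HepG2 cells carrying transiently transfected GAL4-UAS reporter units and an exogenous ERRa-Gal4 fusion; activity scored as increase over DMSO.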

[19] = target: Androgen receptor (Homo sapiens) (UniProt P10275); assay: ATG_AR_TRANS: Attagene TRANS-FACTORIAL HepG2 Assay for human Androgen Receptor (AR) (AID 2282973); settings: HepG2 Attagene TRANS-FACTORIAL AR reporter transcription
Outline: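 Steps: transfect HepG2 with multiple GAL4-UAS reporter transcription units (TRANS format, exogenous NR-Gal4 protein); dose 24 h; isolate RNA, reverse-transcribe, PCR-amplify, FAM-label, HpaI-digest; resolve by capillary electrophoresis. Positive direction vs DMSO.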

Measured: AC50

CNC(=O)O/N=C/C(C)(C)S(C)=O (stereo not drawn)
not listed: [12] | [13] | [14] | [15] | [16] | [17] | [18] | [19]
inactive: all other assays above

ClCc1cccnc1
active: [1] 63.2 µM | [2] 48.3 µM | [5] 58.1 µM
not listed: [6] | [7] | [18] | [19]
inactive: all other assays above

CCN(CC)C(=O)Cl
active: [1] 0.104 µM | [4] 15.9 µM
not listed: [7] | [12] | [14] | [17] | [19]
inactive: all other assays above

CN(C)N=O
not listed: [4] | [10] | [14] | [16] | [18] | [19]
inactive: all other assays above

CC(C)(c1ccccc1)c1ccc(O)c(C(C)(C)c2ccccc2)c1
inactive: [1] | [3] | [12] | [13] | [14] | [9] | [17] | [10]
active: [2] 0.702 µM | [4] 5.55 µM | [5] 10.1 µM | [11] 6.39 µM

COP(=S)(OC)Oc1ccc(Sc2ccc(OP(=S)(OC)OC)cc2)cc1
active: [1] 61.7 µM | [2] 9.75 µM | [5] 6.02 µM
not listed: [6] | [7] | [12] | [13] | [18]
inactive: all other assays above

CCOP(=S)(OCC)SCSP(=S)(OCC)OCC
active: [2] 1.32 µM | [4] 3.88 µM | [14] 7.73 µM | [8] 18.9 µM
not listed: [6] | [13] | [16] | [18] | [19]
inactive: all other assays above

O=C/C=C/c1ccccc1
active: [2] 45.5 µM | [4] 27.8 µM
not listed: [6] | [9] | [13] | [18] | [19]
inactive: all other assays above
